In PubChem BioAssay AID1159580 (chemical genetic matrix, 2015):
In all, about 5,500 compounds went through this assay and about 2,000 (36%) were called active. Not shown: some 18% with an inconclusive outcome. Rule as the data show it: active = normalized growth mostly below about 0.91 (no sharp cut-off); inconclusive = no clear call, values can overlap the other calls; inactive = mostly above about 0.92. This is one part of the list.

Experiment: chemical genetic growth profiling, strain panel (AID 1159580);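 also: tested at 20 µM; growth read once vehicle control cultures reached saturation at 30 °C; 1 = growth at the plate median or of vehicle wells; lower values mean less growth of the strain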
Conditions: growth OD
[1] = S. cerevisiae deletion strains, locus YAL013W, strain DEP1, hits give low values
[2] = S. cerevisiae deletion strains, locus YDR150W, strain NUM1, hits give low values
[3] = S. cerevisiae deletion strains, locus YGR078C, strain PAC10, hits give low values
[4] = S. cerevisiae deletion strains, locus YMR307W, strain GAS1, hits give low values
[5] = S. cerevisiae deletion strains, locus YNL322C, strain KRE1, hits give low values
[6] = S. cerevisiae deletion strains, locus YPL055C, strain LGE1, hits give low values

Measured: normalized growth

O=C(COc1ccc2c(c1)OCO2)N1CCN(c2ncc(C(F)(F)F)cc2Cl)CC1
active: S. cerevisiae deletion strains, locus YHR030C, strain SLT2, hits give low values 0.55 | S. cerevisiae deletion strains, locus YLR085C, strain ARP6, hits give low values 0.7
inactive: [1] 0.993 | S. cerevisiae deletion strains, locus YBR229C, strain ROT2, hits give low values 1 | S. cerevisiae deletion strains, locus YCL061C, strain MRC1, hits give low values 0.983 | S. cerevisiae deletion strains, locus YDL101C, strain DUN1, hits give low values 1.03 | [2] 0.997 | S. cerevisiae deletion strains, locus YEL061C, strain CIN8, hits give low values 0.948 | [3] 0.996 | S. cerevisiae deletion strains, locus YHR087W, strain rtc3, hits give low values 0.977 | S. cerevisiae deletion strains, locus YJL187C, strain SWE1, hits give low values 1 | S. cerevisiae deletion strains, locus YJR043C, strain POL32, hits give low values 1.03 | S. cerevisiae deletion strains, locus YJR075W, strain HOC1, hits give low values 0.984 | S. cerevisiae deletion strains, locus YKL190W, strain CNB1, hits give low values 0.963 | S. cerevisiae deletion strains, locus YLR039C, strain RIC1, hits give low values 0.876 | S. cerevisiae deletion strains, locus YLR058C, strain SHM2 (second series), hits give low values 0.998 | S. cerevisiae deletion strains, locus YLR262C, strain YPT6, hits give low values 0.885 | S. cerevisiae deletion strains, locus YML094W, strain GIM5, hits give low values 0.964 | S. cerevisiae deletion strains, locus YMR219W, strain ESC1, hits give low values 0.994 | S. cerevisiae deletion strains, locus YMR263W, strain SAP30, hits give low values 1.01 | [4] 0.791 | S. cerevisiae deletion strains, locus YNL153C, strain GIM3, hits give low values 0.978 | S. cerevisiae deletion strains, locus YNL298W, strain CLA4 (second series), hits give low values 0.944 | [5] 0.987 | S. cerevisiae deletion strains, locus YNR030W, strain Alg12, hits give low values 0.92 | S. cerevisiae deletion strains, locus YOL006C, strain TOP1, hits give low values 0.999 | [6] 1.03 | S. cerevisiae deletion strains, locus YPL241C, strain CIN2, hits give low values 1.06 | S. cerevisiae deletion strains, locus YPR135W, strain CTF4, hits give low values 0.802 | S. cerevisiae strains, strain wild type, hits give low values 0.985

c1cnc(N2CCN(Cc3ccc4c(c3)OCO4)CC2)nc1
inactive: [1] 0.95 | S. cerevisiae deletion strains, locus YAL040C, strain CLN3, hits give low values 0.967 | S. cerevisiae deletion strains, locus YCL061C, strain MRC1 (second series), hits give low values 0.982 | [2] 0.996 | S. cerevisiae deletion strains, locus YDR363W, strain ESC2, hits give low values 0.988 | S. cerevisiae deletion strains, locus YER002W, strain NOP16, hits give low values 0.988 | [3] 0.993 | [4] 0.999 | S. cerevisiae deletion strains, locus YNL175C, strain NOP13, hits give low values 1 | S. cerevisiae deletion strains, locus YNL197C, strain WHI3, hits give low values 0.976 | S. cerevisiae deletion strains, locus YNL224C, strain SQS1, hits give low values 0.985 | [5] 0.979 | S. cerevisiae deletion strains, locus YOR083W, strain WHI5 (second series), hits give low values 0.985 | [6] 0.991
